# RecA splice inh = Mtb RecA intein splicing inhibitors, primary screen, biochemical, fluorescence, HTS | cell-free RecA intein splicing | 290,000 compounds, 0.75% hits | inhibition, % (concentration not given with the values) | Protein RecA (Mycobacterium tuberculosis (strain ATCC 25618 / H37Rv)), P9WHJ3; in the data active means inhibition above about 30%;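 further: 0% = vehicle wells and 100% = reference inhibitor control wells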
# UGM FP inh = M. tuberculosis UGM enzyme inhibitors, primary screen, biochemical, fluorescence polarization, single point; UDP-galactopyranose mutase (Mycobacterium tuberculosis (strain ATCC 25618 / H37Rv)), …; purified UGM, fluorescence polarization probe displacement; inhibition, % at 10 µM; 320,000 compounds, 0.06% hits; AID 504406, 2011; in the data active means inhibition above about 10%, passing the limit was not always enough
# GDH-TPI inh = GDH-TPI coupling enzyme inhibitors, primary screen, artefact control for M. tuberculosis FBA inhibitor project, biochemical, absorbance, full deck. inhibition, % at 4.8 µM. 360,000 compounds, 1.2% hits. AID 588335, 2011. GDH-TPI coupled enzyme counterscreen, NADH absorbance; in the data active means inhibition above about 30%;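 further: 0% = DMSO wells and 100% = wells lacking the enzyme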
# Mtb bLac sens = beta-lactam sensitization of Mtb H37Rv, H37Rv | M. tuberculosis H37Rv growth with meropenem, percent inhibition | inhibition, % at 25 µM | 330,000 compounds, 0.27% hits | AID 434955, 2010; call rule not given here;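 further: growth measured after seven days incubation then overnight dye step; 0% = bacteria only wells and 100% = bacteria with antibiotic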
# FBA Mtb inh = Mtb FBA enzyme inhibitors, primary screen, biochemical, fluorescence, strain H37Rv; Fructose-bisphosphate aldolase (Mycobacterium tuberculosis (strain ATCC 25618 / H37Rv)), …; purified M. tuberculosis FBA, fluorescence read-out; inhibition, % at 1 µM; 360,000 compounds, 2.3% hits; AID 588726, 2011; in the data active means inhibition above about 27%;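 further: 0% = vehicle and 100% = reference inhibitor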
# Rv3671c protease = Rv3671c serine protease inhibitors, primary screen, biochemical, fluorescence polarization, M. tuberculosis H37Rv; P9WHR9; inhibition, % at 5.96 µM; 320,000 compounds, 0.048% hits; AID 2606, 2010; in the data active means inhibition above about 38%;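 further: extracellular domain of Rv3671c used as enzyme; 0% = enzyme with DMSO and 100% = no enzyme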
# Target sequence (P9WHR9 whole entry, looked up, the tested form may be a part): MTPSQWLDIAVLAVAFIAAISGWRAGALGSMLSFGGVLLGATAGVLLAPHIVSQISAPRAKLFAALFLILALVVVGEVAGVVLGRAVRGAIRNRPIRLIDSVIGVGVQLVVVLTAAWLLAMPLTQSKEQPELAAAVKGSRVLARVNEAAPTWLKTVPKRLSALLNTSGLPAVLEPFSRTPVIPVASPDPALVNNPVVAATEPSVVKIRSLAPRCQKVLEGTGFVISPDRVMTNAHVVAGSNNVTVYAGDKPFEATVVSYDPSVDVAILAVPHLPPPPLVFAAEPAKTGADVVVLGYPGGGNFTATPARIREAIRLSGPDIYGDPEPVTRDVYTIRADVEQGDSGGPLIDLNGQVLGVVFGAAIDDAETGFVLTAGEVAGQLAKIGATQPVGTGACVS
# * hit, by the source's call; / = not tested or not shown; + = active, no number. Hits are enriched below; roughly 4% of the tested compounds scored in any of these assays.
SMILES,RecA splice inh,UGM FP inh,GDH-TPI inh,Mtb bLac sens,FBA Mtb inh,Rv3671c protease
O=C(NCC1CCCO1)c1onc(CSc2ccccc2)c1C(=O)O (stereo not given),-1,-2,-1,-2,-1,-1
Cc1cc(/C=N/NC(=O)c2cccs2)c(C)n1-c1ccccc1,2,-1,33*,7,-3,-1
COCCNC(=S)N/N=C(\C)c1ccc(Cl)s1,1,2,45*,94,1,11
CCN(CC)c1ccc2cc(S(=O)(=O)c3ccc(Cl)cc3)c(=O)oc2c1,/,20*,16,7,9,-7
Cc1cc(C(=O)c2cnc(/N=C/N(C)C)s2)cc(C)c1O,-6,-1,19,-1,-5,2
COc1cc2c3nnc(-c4ccc(F)cc4)c-3cn(Cc3cccc(F)c3)c2cc1OC,-55,8,12,-2,46*,-14
COc1ccccc1N1CCN(c2cc(N3CCCC3)nc(C)n2)CC1,0,0,3,9,2,1
CCN(CC)C(=O)c1ccc(Cc2cn(C)c3ccccc23)nc1,/,/,18,/,2,/
O=C(N/N=C/c1ccc(Br)s1)c1ccccn1,-1,-4,43*,83,-7,8
CN(CCO)c1nc(N)c(C#N)c(CC#N)c1C#N,/,2,34*,-1,1,-10
O=[N+]([O-])c1ccc(-c2nc3ccc([N+](=O)[O-])cc3[nH]2)cc1,8,1,31*,-7,1,3
CCC/C(O)=N\S(=O)(=O)c1ccc(N=NN(C)C)cc1,0,-1,23,-10,-5,0
Cc1ccccc1NC(=O)c1nc(S(C)(=O)=O)ncc1Cl,/,1,4,90,-2,3
CCSc1nnc(NC(=O)c2ccc(C)o2)s1,2,2,32*,9,0,9
CCCCC1(C)OC(=O)C(=Cc2ccc(N(C)C)cc2)C(=O)O1 (stereo not given),-3,3,40*,-13,-3,-17
Cc1[nH]c2ccccc2c1N=Nc1c(C)n(C)n(-c2ccccc2)c1=O,0,-2,9,2,-6,-3
Cc1cc(OC(C)C(=O)NC2CCN(Cc3ccccc3)CC2)c2c(C)cc(=O)oc2c1 (stereo not given),-2,-1,1,1,10,-6
O=C1c2cccc3cccc(c23)C(=O)N1c1ccccc1Cl,-1,0,33*,-4,25,-7
CC1CC(C)CN(C(=O)c2ccc3c(c2)N(Cc2ccccc2)CCS3)C1 (stereo not given),35*,3,8,-7,10,9
O=C(N/N=C/c1c(O)n(-c2ccccc2)c(=O)[nH]c1=O)c1ccncc1,-10,3,31*,99,2,-32
COc1cccc2c1cc1c(=O)n(CC(=O)NCCCN3CCCCC3)nc(C)n12,-1,2,6,8,116*,1
O=C(CNCc1cccs1)Nc1ccc(N2CCCCCC2)cc1,-3,-2,2,98,-1,1
Cc1ccccc1-n1c(O)c(/C=N/NC(=O)c2ccccc2O)c(=O)[nH]c1=S,9,-2,31*,59,5,-3
O=C(Oc1ccc2ccccc2c1)c1ccco1,35*,1,3,95,0,8
Cc1ccc2nc(-c3cccc(Br)c3)cc(C(=O)NCC3CCCO3)c2c1 (stereo not given),0,1,17,29,6,-2
SMILES,RecA splice inh,UGM FP inh,GDH-TPI inh,Mtb bLac sens,FBA Mtb inh,Rv3671c protease
CN1CCN(c2nc(-c3ccccc3)nc(-c3ccccc3)c2C#N)CC1,0,-2,4,82,-2,-8
CCOC(=O)c1sc(NC(=S)NC(=O)c2ccco2)nc1C,0,0,35*,4,1,-11
O=S(=O)(c1ccc(Cl)cc1)c1snnc1-c1ccccc1,81*,-1,11,99,-1,-4
O=C1CCCC/C1=C\Nc1ccc(O)cc1,-62,4,33*,18,2,-19
Cn1c(NC(=O)/C=C/c2ccccc2)cc(=O)n(C)c1=O,-1,-1,62*,7,-1,2
O=C(OCC(=O)N1CCOCC1)c1ccccc1O,-1,0,-5,2,0,0
Cn1cc(/C=N/NC(N)=S)c2ccccc21,-3,-2,37*,96,1,13
N#Cc1cnc(Nc2nc3ccccc3o2)nc1-c1ccccc1,-2,0,33*,81,-5,0
CCOC(=O)C1=C(C)NC(C)=C(C(=O)OCC)C1C(=O)OCC(=O)NC1CCCCC1,/,1,21,1,11,5
Cc1cccn2c(=O)c3cc(S(=O)(=O)c4ccccc4)c(=N)n(Cc4cccnc4)c3nc12,-4,2,11,-5,4,-2
COc1ccc(S(=O)(=O)N(C)c2ccc(C(=O)N3CCCCC3)cc2)cc1OC,1,0,-14,-9,-7,-3
Cc1c(OCC(=O)OC(C)C)ccc2c3c(c(=O)oc12)CCC3,-2,8,17,29,12,-5
Cc1cc(C)c(S(=O)(=O)ON2C(=O)c3ccccc3C2=O)cc1C,60*,3,8,-3,37*,-3
Cc1ccnc2ccc(-c3nc4ccccc4o3)cc12,/,-1,17,17,76*,-17
COc1ccc(S(=O)(=O)c2c(N)n(Cc3ccco3)c3nc4ccccc4nc23)cc1,-4,0,15,-3,51*,-16
O=C(NNc1c2ccccc2nc2ccccc12)c1ccc(Cl)cc1,-5,2,10,9,18,-2
COc1cc(COCC(O)CN2CCN(CCN3C(=O)c4cccc5cccc(c45)C3=O)CC2)cc(OC)c1OC (stereo not given),-4,-1,20,1,1,-3
Cc1c(N=C2NN=C(c3ccc(Cl)cc3)CS2)c(=O)n(-c2ccccc2)n1C,6,3,5,-3,5,4
COc1ccc(/C=N/NC(=O)c2ccncc2)c(C(=O)O)c1OC,-5,0,11,99,0,-1
